Measured values reported in PubChem BioAssay AID1619 (SRMLSC, 2009).
In all, about 220,000 compounds went through this assay and about 830 (0.38%) were called active.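 How the source made its calls: active means compound inhibiting the enzyme by more than half at any dose during confirmatory dose-response retesting; inconclusive means strong single-dose inhibitors picked by rank but not retested; inactive means the rest.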 The list is a sample of the results. Results with a measured potency or affinity are listed apart.

Target: Leucine aminopeptidase (Plasmodium falciparum (isolate 3D7)) (UniProt Q8IL11)
Test: P. falciparum M17LAP inhibitors, primary screen, biochemical, fluorogenic H-Leu-NHMec substrate, 1536-well (AID 1619);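 further: plate controls were full reaction with DMSO carrier for no effect and no enzyme background for full effect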
Conditions: recombinant M17LAP, H-Leu-NHMec fluorogenic kinetic assay; at 30 µM; active compounds read high

Sequence of Leucine aminopeptidase (Plasmodium falciparum (isolate 3D7)) (Q8IL11 whole entry, looked up): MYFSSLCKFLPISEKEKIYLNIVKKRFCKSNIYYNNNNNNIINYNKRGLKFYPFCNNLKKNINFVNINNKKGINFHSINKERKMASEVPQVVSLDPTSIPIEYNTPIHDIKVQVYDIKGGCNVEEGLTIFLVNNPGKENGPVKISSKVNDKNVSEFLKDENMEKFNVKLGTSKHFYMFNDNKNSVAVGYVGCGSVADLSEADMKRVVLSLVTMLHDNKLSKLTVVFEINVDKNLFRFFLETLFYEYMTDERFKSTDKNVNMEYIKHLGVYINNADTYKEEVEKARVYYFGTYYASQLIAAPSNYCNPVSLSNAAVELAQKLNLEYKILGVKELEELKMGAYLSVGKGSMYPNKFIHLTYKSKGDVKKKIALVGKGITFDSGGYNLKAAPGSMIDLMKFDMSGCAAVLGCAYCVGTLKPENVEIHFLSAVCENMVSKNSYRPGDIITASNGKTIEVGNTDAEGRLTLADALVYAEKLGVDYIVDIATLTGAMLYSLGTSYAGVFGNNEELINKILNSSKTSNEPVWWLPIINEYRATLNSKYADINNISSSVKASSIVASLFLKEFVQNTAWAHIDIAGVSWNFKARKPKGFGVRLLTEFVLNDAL

inhibition, inactive:
Cc1ccc2nc(C(O)C(O)c3nc4ccc(C)cc4[nH]3)[nH]c2c1 (stereo not drawn) 12.8%
COc1ccc(/C=N/NC(=O)c2[nH]c(C)c(C(=O)N/N=C/c3ccc(OC)cc3)c2C)cc1 -5.84%
Cc1[nH]c(C(=O)N/N=C/c2ccc(N(C)C)cc2)c(C)c1C(=O)N/N=C/c1ccc(N(C)C)cc1 -3.97%
O=C(N/N=C/c1cccs1)c1c[nH]c2ccccc12 19.5%
O=C(COc1ccc(C(=O)c2ccccc2)cc1)NCC(=O)Nc1ccccc1Br 0.07%
O=C1/C(=C/c2cccnc2)CCC/C1=C\c1cccnc1 12.8%
N#Cc1cc(-c2ccccc2)nn1-c1ccccc1 -15.3%
Cn1c(-c2ccccc2)n[nH]c1=S -6.39%
O=C(CN1C(=O)CSC1=O)Nc1ccc2c(c1)OCCO2 53.7%
Cc1nnc(NC(=O)c2ccccc2Br)s1 -1.4%
O=C(Nc1ccccc1C(=O)Nc1nncs1)c1ccccc1 11.8%
O=C(Nc1nncs1)c1cccnc1Cl 26.3%
CCOc1ccccc1C(=O)Nc1nncs1 -3.85%
CCCCc1nc2sc3c(c2c(=O)[nH]1)CCC3 -6.58%
COc1ccccc1C1SCCN1S(C)(=O)=O (stereo not drawn) -6.23%
COc1cccc(OCC(=O)O/N=C(\N)c2ccc(OC)c(OC)c2)c1 -15%
COc1ccc2oc(C)c(C(N)=O)c2c1 2.03%
CCOC(=O)CCC(=O)c1c(C)oc2ccc(OC)cc12 9.88%
O=C1NC[C@H](Cc2ccc(O)cc2)N(CCc2cccc3ccccc23)C1=O -2.35%
COc1ccc(NC(=O)CN2C(=O)CSC2=O)cc1 30.1%
CCOC(=O)c1ccc(NC(=O)CN2C(=O)CSC2=O)cc1 19%
O=C(CN1C(=O)C2CC=CCC2C1=O)Nc1ccc(S(=O)(=O)Nc2ncccn2)cc1 (stereo not drawn) 1.4%
CCOc1ccc(N2C(=O)C3CCCN3C2=O)cc1 (stereo not drawn) -1.37%
CCOC(=O)c1ccc(NC(=O)CN2C(=O)CCC2=O)cc1 -7.84%
COc1ccc(NC(=O)CN2C(=O)CSC(C)C2=O)c(OC)c1 (stereo not drawn) 37.7%
CCOc1ccc(NC(=O)CN2C(=O)NC(CCSC)C2=O)cc1 (stereo not drawn) 27.7%
CCOc1ccc(NC(=O)C2CCC(N3C(=O)C4CC=CCC4C3=O)CC2)cc1 (stereo not drawn) 48%
Cc1cccc(OCCSc2nncn2C)c1 -2.41%
